The full ranking holds about 110,000 compounds; the median of “z-score” is about -0.1, and the highest 2% start at about 2. This is one part of a sample in which the highest values are shown more often than they occur. Calls of active or inactive are those of the source.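 Rule for the calls: active = z-score in the third read window above 3 or below -3; inactive = the rest.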
biological target: Metabotropic glutamate receptor 8 (Rattus norvegicus) (UniProt P70579); test: mGluR8 Gi/Go-coupled signaling modulation – cell-based, rat, thallium flux, HTS, primary screen (AID 488969); conditions: HEK293 rat mGluR8, GIRK (G protein-gated inwardly rectifying potassium channel) thallium flux, FluoZin2; at 10 µM; stronger effect = higher value; submaximal glutamate (EC20) added with thallium
Sequence (P70579 whole entry, looked up): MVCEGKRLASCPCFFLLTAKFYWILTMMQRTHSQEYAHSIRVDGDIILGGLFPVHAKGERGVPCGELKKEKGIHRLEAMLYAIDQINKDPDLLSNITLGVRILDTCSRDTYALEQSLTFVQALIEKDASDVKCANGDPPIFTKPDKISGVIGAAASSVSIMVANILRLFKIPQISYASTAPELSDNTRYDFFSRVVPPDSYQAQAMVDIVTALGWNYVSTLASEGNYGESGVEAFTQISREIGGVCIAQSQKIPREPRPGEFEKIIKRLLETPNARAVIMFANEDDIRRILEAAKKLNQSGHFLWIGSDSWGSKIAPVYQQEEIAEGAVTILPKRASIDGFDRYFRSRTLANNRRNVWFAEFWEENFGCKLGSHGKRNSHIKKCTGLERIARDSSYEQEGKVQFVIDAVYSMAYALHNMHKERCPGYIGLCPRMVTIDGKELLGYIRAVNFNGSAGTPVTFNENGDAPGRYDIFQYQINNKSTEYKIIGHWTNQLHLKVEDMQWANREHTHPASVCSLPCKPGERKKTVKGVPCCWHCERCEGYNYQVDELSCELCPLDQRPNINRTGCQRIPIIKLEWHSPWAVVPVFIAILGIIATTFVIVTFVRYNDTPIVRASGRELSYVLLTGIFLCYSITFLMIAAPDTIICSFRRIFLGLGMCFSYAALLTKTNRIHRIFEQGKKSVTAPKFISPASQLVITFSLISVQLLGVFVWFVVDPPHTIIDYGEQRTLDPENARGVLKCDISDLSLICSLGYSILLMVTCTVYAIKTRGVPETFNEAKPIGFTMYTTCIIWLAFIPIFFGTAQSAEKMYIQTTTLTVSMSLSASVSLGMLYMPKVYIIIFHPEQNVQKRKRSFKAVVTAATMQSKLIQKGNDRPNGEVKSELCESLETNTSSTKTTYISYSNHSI

Row | Structure (SMILES) | z-score
1 | COCCNC(=O)CN1C(=O)CSc2ncccc21 | 3.57 (active)
2 | CCc1cc2c(cc3c(=O)n(CC(=O)NCCCN4CC(C)CC(C)C4)ncn32)s1 (stereo not drawn) | 2.41
3 | O=C(CCn1cccc1)NCc1ccc2c(c1)OCO2 | -0.423
4 | CC1(C)Cc2[nH]c(=O)c(C#N)cc2CS1 | 0.0257
5 | Cc1ccc(-c2nc3ncccc3o2)cc1NC(=O)Cc1ccc(Cl)cc1 | 0.497
6 | COc1ccc(NC(=O)c2ccco2)cc1NC(=O)c1ccc(C)cc1 | -0.304
7 | CCCCn1c(NC(=S)Nc2ccccc2)nc2ccccc21 | 2.55
8 | O=C(NCc1cccs1)c1cnn2cccnc12 | 0.267
9 | Fc1ccccc1NC(=S)NNc1ncc(C(F)(F)F)cc1Cl | 1.37
10 | CCCSc1cc(NCCOC(C)=O)c([N+](=O)[O-])c2nonc12 | 2.48
11 | CCOC(=O)Cc1csc(NC(=S)NC(=O)c2ccccc2Br)n1 | 7.57 (active)
12 | CCc1ccc2c(c1)C1(C(=O)N2)N2CCCC2C(C(=O)c2ccc3ccccc3c2)C12C(=O)Nc1ccccc12 (stereo not drawn) | -0.276
13 | Cc1cccc(NC2=NC(=S)N(c3ccc(C(=O)O)cc3)C23CCCCC3)c1 | -0.194
14 | Cc1cc(NC(=O)CSc2nc3ccccc3c(=O)n2Cc2ccccc2)no1 | 4.05 (active)
15 | COc1ccc(OC)c(C(=O)CSc2nc3cccnc3n2C)c1 | 0.718
16 | CCN1/C(=C2\C(=O)N(C)C(=S)N2C)C=Cc2ccccc21 | -0.543
17 | CCOC(=O)c1c(-c2ccc(OC)cc2)csc1/N=C/N(C)C | -0.193
18 | COc1ccccc1/C=C/C=N/N1CCN(Cc2ccc(Cl)cc2)CC1 | -0.494
19 | CC1(C)C2CC=C(/C=N/n3cnnc3)C1C2 (stereo not drawn) | 2
20 | CC(C)CCOP(=O)(c1ccc(N(C)C)cc1)C(O)c1ccccn1 (stereo not drawn) | 5.74 (active)
21 | CC(=O)c1ccc(N2CCN(C(=S)Nc3cccc(Cl)c3)CC2)cc1 | -0.152
22 | S=c1[nH]nc(C2CCCCC2)n1/N=C/c1cccs1 | 2.48
23 | O=C(COC(=O)c1ccc([N+](=O)[O-])s1)Nc1ccccc1 | -0.0827
24 | COC(=O)c1ccc(CSc2nnc(Nc3ccccc3OC)s2)o1 | 4.01 (active)

Row | Structure (SMILES) | z-score
25 | Cc1cc2cc3c(cc2nc1SCc1ccc(C(=O)O)cc1)OCCO3 | -0.554
26 | CCOC(=O)C1=C(CSc2nc(-c3ccccc3)ccc2C#N)OC(N)=C(C#N)C1c1cccnc1 (stereo not drawn) | -0.107
27 | O=C(NC(=S)Nc1ccccc1)c1ccc(-c2ccccc2)cc1 | 0.0142
28 | Cc1ccc(C2CC2C(=O)NNC(=S)Nc2cccc(Cl)c2)cc1 (stereo not drawn) | 5.51 (active)
29 | CCN(CC)C(=O)N1c2ccccc2C=Cc2ccccc21 | -0.214
30 | S=c1[nH]nc(-c2ccco2)n1/N=C/c1cccs1 | -0.0217
31 | CC(C)n1c(O)c(N=NC(=O)c2ccccc2NS(=O)(=O)c2cccs2)c2ccccc21 | -0.411
32 | CC1=C(C(=O)OC(C)C)C(c2cncc(-c3ccc(F)cc3)c2)C(C#N)=C(N)O1 (stereo not drawn) | -0.367
33 | Cn1ccnc1C(O)(c1nnc(-c2ccccc2)o1)C(F)(F)F (stereo not drawn) | -1.19
34 | CCOc1ccccc1NC(=O)Cc1c(F)cccc1Cl | -0.491
35 | CCOC(=O)c1cc(NC(=O)c2ccoc2C)cc(C(=O)OCC)c1 | -2.39
36 | COc1cc(CNC2CCCCCC2)cc(OC)c1O | 0.176
37 | O=C(NNC(=O)c1ccccc1Br)c1ccc(Cl)cc1 | 0.075
38 | CSc1ccccc1C(=O)Nc1cccc(C)c1 | -0.792
39 | Brc1ccc(-c2csc(-c3ccncc3)n2)cc1 | 0.161
40 | O=C(CSCCc1ccccn1)Nc1ccc(Br)cn1 | -0.0969
41 | CC(C)CNC(=S)N1CCN(C(c2ccccc2)c2ccccc2)CC1 | -0.358
42 | Cc1ccc(OS(=O)(=O)c2ccccc2)c(/C=N/N=C2\NC(=O)C(C)S2)c1 (stereo not drawn) | -0.426
43 | CCOC(=O)c1ccc2ncc(C(=O)OCC)c(NCCN(C)C)c2c1 | -0.571
44 | CC(C)OC(=O)c1c2nc3ccccc3nc2n2c1[nH]c(=O)c1ccccc12 | 16.9 (active)
45 | N/C(COc1cccc(C(F)(F)F)c1)=N\NC(=O)c1cccnc1Oc1ccccc1 | -0.285
46 | COc1ccc(OCC(=O)Nc2ccc(C)cc2)cc1 | -0.351
47 | O=C(O)c1cc([N+](=O)[O-])ccc1N1CCCCC1 | -0.123
48 | C=CCN(CC=C)S(=O)(=O)c1ccc(NC(=S)NC(=O)c2ccc(-c3ccccc3)cc2)cc1 | -0.107

Row | Structure (SMILES) | z-score
49 | Cc1cc(C)n(-c2nc(NCCC(C)C)c3c4c(sc3n2)COC(C)(C)C4)n1 | -0.867
50 | CC(CNC(=O)c1cc(Cl)ccc1[N+](=O)[O-])NC(=O)c1cc(Cl)ccc1[N+](=O)[O-] (stereo not drawn) | -0.0709
51 | O=C(CCSc1ccc(Cl)cc1)N1CCOCC1 | -0.207
52 | Cc1ccc(C)c(-n2ccnc2SCC(=O)O)c1 | -0.0351
53 | O=C(NNC(=S)NC(=O)c1cccs1)c1ccc(NC(=O)c2ccccc2)cc1 | -0.0903
54 | COc1cccc(C(=O)Nc2ccccc2)c1 | -0.0644
55 | Cc1nn(-c2cccc(Cl)c2)c2c1C(c1cccnc1)C(C#N)=C(N)O2 (stereo not drawn) | 0.0248
56 | O=c1cc(CN2CCOCC2)nc(C2CC2)[nH]1 | 5.57 (active)
57 | Cc1nn2c3c(cnc2c1-c1ccccc1)C(=O)CCC3 | -0.149
58 | Cn1nc(C(F)(F)F)c2cc(NC(=O)OCc3ccc(F)cc3)sc21 | 9.32 (active)
59 | O=C(OCCN1C(=O)c2cccc3c(N4CCOCC4)ccc(c23)C1=O)c1cccc(Cl)c1 | 2.81
60 | O=C(NCc1ccc(Cl)cc1Cl)C(=O)N1CCCCC1 | 0.112
61 | Cc1nnc(NC(=O)CCC(=O)NCc2cccs2)s1 | -0.0957
62 | O=C(NC(=S)Nc1ccc2c(c1)OCO2)c1ccccc1 | 3.25 (active)
63 | O=C(NC(=S)Nc1ccccc1N1CCOCC1)c1ccc([N+](=O)[O-])cc1 | 0.377
64 | O=C(NNS(=O)(=O)c1ccccc1)c1ccncc1 | -0.151
65 | Cc1ccc(S(=O)(=O)CC(=O)Nc2nc(-c3ccccc3)cs2)cc1 | 1.27
66 | C/C(=N\O)C(C)/[N+]([O-])=C/c1nc(C)c(C)n1O (stereo not drawn) | 1.53
67 | O=C(Nc1cnn(Cc2ccccc2)c1)c1nc2ncccn2n1 | -0.222
68 | CCCCOC(=O)c1ccc(NC(=O)/C=C/c2cccs2)cc1 | -0.063
69 | CCC(=O)n1nc(-c2cccnc2)nc1NCc1ccc(OC)cc1 | -5.08 (active)
70 | COc1cc2c(cc1NC(=O)Nc1cccc(C)c1)oc1ccccc12 | 2.68
71 | Cc1cc(C)n2nc(C(=O)NCc3ccccc3)cc2n1 | 0.128
72 | O=C(c1ccccc1)c1ccc(OCC(O)CN2CCOCC2)cc1 (stereo not drawn) | -0.0655

Row | Structure (SMILES) | z-score
73 | CCOC(=O)c1ccc2nc(NC(=O)c3ccco3)sc2c1 | -0.0743
74 | OCCCCCN=c1cc(-c2ccccc2)oc2ccc(Cl)cc12 | -0.493
75 | CC(C)Cn1c(-c2csc3c2CCCC3)n[nH]c1=S | -1.59
76 | COc1ccc(NC2=NC(=S)N(c3cccc(C)c3)C23CCCCC3)cc1 | 1.22
77 | Cc1ccc(NCCC(=O)c2ccc(Cl)cc2)cc1 | -0.27
78 | C=CCN(CC=C)C(=S)NC(=O)c1ccc(-c2ccccc2)cc1 | 11.4 (active)
79 | Cc1cc(C)n(-c2nncn2NC(=O)c2ccc(Cl)cc2O)n1 | 2.24
80 | O=C(COc1ccccc1)OCc1csc(Nc2ccccc2)n1 | -0.693
81 | S=c1[nH]nc(-c2ccco2)n1/N=C/c1ccc(Cl)cc1 | -0.0483
82 | CC1(C)CC(=O)c2c(noc2-c2ccccc2)C1 | 3.63 (active)
83 | O=C(OCCN1C(=O)c2cccc3c(N4CCOCC4)ccc(c23)C1=O)c1ccc(Cl)cc1Cl | -0.884
84 | CC1=NNC(=O)C1CCC(=O)N/N=C/C(Br)=C/c1ccccc1 (stereo not drawn) | -0.0952
85 | COc1cc(CC(=O)Nc2ccc3nc(C)sc3c2)cc(OC)c1OC | -0.158
86 | COc1ccc(C(=O)CSc2ccc(-c3ccccc3)nn2)cc1 | -0.139
87 | O=c1c(-c2nnc(SCc3ccc(Cl)cc3)o2)cccn1Cc1ccccc1 | 0.618
88 | Cc1cccc(C)c1-n1c(C)cc(/C=N/NC(=O)c2ccncc2)c1C | 0.0638
89 | Cc1ccc2nc(-c3ccc(Br)o3)oc(=O)c2c1 | -0.0466
90 | CCCc1nc(NCC2CCCO2)c2nnn(Cc3ccccc3)c2n1 (stereo not drawn) | -0.932
91 | Nc1sccc1C(=O)c1ccccc1 | 11 (active)
92 | O=C(CCC1COc2ccccc2O1)Nc1ccc(Cl)cn1 (stereo not drawn) | -0.27
93 | O=C(Cc1ccccc1)Nc1nnc(-c2cccs2)s1 | 0.154
94 | Cc1cccc(NC(=O)C2CCCN2S(=O)(=O)c2cccc3cccnc23)c1 (stereo not drawn) | 0.22
95 | COc1cc(/C=N/NC(=O)CCn2nnc3ccccc32)ccc1O | -0.659
96 | CC(OC(=O)CCCN1C(=O)c2ccccc2C1=O)C(=O)Nc1ncc(Cl)cc1Cl (stereo not drawn) | 2.08

Row | Structure (SMILES) | z-score
97 | O=C(Cc1ccc(Cl)cc1)Nc1ccc(N2CCN(C(=O)c3ccco3)CC2)cc1 | 0.107
98 | COc1ccccc1-n1c(=O)[nH]c2c(C(N)=O)nc(C3CCCCC3)nc21 | -0.356
99 | CCOC(CNC(=O)CCc1c(C)nc2nc(C)nn2c1C)OCC | -0.308
100 | Cc1ccc(CNC(=O)CCCOc2cc(=O)n(C)c3ccccc23)o1 | -0.129
101 | O=C(COc1ccccc1Cl)NCCCN1CCOCC1 | 1.3
102 | O=C(CSc1nc2cc(Cl)ccc2c(=O)n1Cc1ccco1)Nc1ccc(S(=O)(=O)N2CCOCC2)cc1 | 2.05
103 | CCCc1cc(-c2n[nH]c(C(=O)OCC)c2-c2cscn2)c(O)cc1O | -0.373
104 | COC(=O)c1ccc(C(C(=O)NCc2ccccc2)N(Cc2ccco2)C(=O)c2cnccn2)cc1 (stereo not drawn) | 0.053
105 | CCN1C(=O)c2cccc3cccc1c23 | -0.389
106 | S=C(NC12CC3CC(CC(C3)C1)C2)N1CCCC1 | -0.0857
107 | O=C(Cn1c(=O)oc2ccccc21)NCc1ccco1 | 0.455
108 | COC(=O)C1=C(C)N(Cc2ccc(OC)cc2)C(=O)C1 | -0.151
109 | CCC(c1nnc(SCC(=O)Nc2nnc(-c3ccccc3)o2)o1)N(C)C (stereo not drawn) | -0.0751
110 | Cc1ccnc2nc(C(=O)Nc3nnc(CC(C)C)s3)nn12 | -0.0103
111 | CCOc1[nH]n(-c2ccccc2)c(=O)c1C=Nc1ccc(Cl)cc1 | 0.655
112 | COc1cccc(Nc2nc(C)cc(C)c2C#N)c1 | -0.0986
113 | COC(=O)NCc1ccc(S(=O)(=O)N2CCOCC2)cc1 | 0.235
114 | Cc1ccc(/C=C/C(=O)c2ccccc(=O)c2O)cc1C | 5.65 (active)
115 | CC1CCCCN1CC(=O)NC(=O)NCc1ccccc1 (stereo not drawn) | -0.261
116 | COc1nc(-c2ccccc2)ccc1-c1noc(-c2ccccc2)n1 | 0.293
117 | Nc1nc(C2CCCCC2)cs1 | 0.293
118 | Cc1ccc(C(=O)CC(=O)c2cc(Cl)ccc2O)cc1 | 7.14 (active)

Reference: PubChem BioAssay AID488969 (Vanderbilt High Throughput Screening Facility, 2010)
